Data on 93 compounds can be found in PubChem BioAssay AID504408 (Broad Institute, 2011).

Out of some 300,000 compounds screened, about 5,200 (1.7%) were called active. Shown is part of a subset that was picked to be rich in actives. Values without a mark were called inactive.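 Rule for the calls: active = mean replicate activation of at least 50% with a set share of replicates each reaching 50%; inconclusive = only one of those two conditions met; inactive = mean below 50% and too few replicates reaching it.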

This test in a line: HSF-1 response element luciferase induction – NIH3T3-HGL cells, MG132 stress, luminescence, single point, primary screen (AID 504408).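 Note: 0% = median of the neutral control wells and 100% = twice that signal.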 The conditions noted are these: NIH3T3-HGL HSF-1 luciferase reporter, MG132, 8 h; at 9 µM; hits give high values; 100% = twice DMSO control signal. Background: In a reporter assay the amount or activity of a reporter protein is the signal.
Consider `CN(c1cccc(NC(=O)c2ccc(CN3CCc4ccccc4C3)cc2)c1)S(C)(=O)=O`, for which the activation was 21.2%. The result for `CCN(c1cccc(C)c1)S(=O)(=O)c1ccc(-c2coc(C)n2)cc1` reads -1.05%. As to `CN(C(=O)COC(=O)c1ccc(Br)o1)c1c(N)n(Cc2ccccc2)c(=O)[nH]c1=O`, the activation is 5.07%. The result for `CCOC(=O)C1=C(CN2CCc3ccccc32)NC(=O)NC1c1ccc(Cl)cc1` (stereo not drawn) reads 58.6% (active).

Regarding `CCOC(=O)/C=C/C(=O)OCC(=O)NC(c1ccccc1)c1ccccc1`, the activation is 177% (active). With `CCc1c(C)sc(NC(=O)c2cccs2)c1C(N)=O` the figure was 39.5%; with `CN(N)c1nc(N2CCCC2)nc(N2CCCC2)n1`, -5.13%. For the compound `CSCCC(NC(=O)COc1ccccc1)C(=O)OCCOc1ccc(F)cc1` (stereo not drawn), the activation was -8.89%.

Regarding `O=[N+]([O-])c1c(NCCO)cc(Sc2nc3ccccc3s2)c2nonc12`, the activation is 229% (active).

With `COc1cc(OC)nc(S(C)(=O)=O)n1`, the activation is -10.3%.

As for `Clc1cccc(-c2nc3nc4ccccc4nc3n2Cc2ccco2)c1`, the activation was 79.2% (active). As for `O=C1c2cccc3cc(Br)cc(c23)C(=O)N1Nc1ccccc1`, the activation is -9.54%. With `COc1ccc(CCNc2nc(-c3cccc(NC(C)=O)c3)cs2)cc1OC` the figure was -4.33%; with `CCOc1ccc(CCNC(=O)COC(=O)C2CCN(c3ccc(C(F)(F)F)cn3)CC2)cc1OCC`, 2.31%. With `COc1ccc2c(c1OC)C(=O)OC2Nc1nc(-c2ccccc2)cs1` (stereo not drawn) the figure was 139% (active); with `O=C(NCc1ccco1)c1sc2cccc(F)c2c1Cl`, 27.8%; with `O=C(c1cc(-c2ccco2)nc2ccccc12)N(Cc1nnc(-c2ccc(Cl)cc2)o1)C1CC1`, 16.1%. With `COc1ccc(NC(=O)CN(C)C(=O)c2cccc(S(=O)(=O)N3CCN(c4ccccc4)CC3)c2)cc1` the figure was 14.8%; with `CCc1ccc(CNC(=O)CCc2nc(-c3cccs3)no2)cc1`, 3.43%; with `N#Cc1cccc(NC(=O)COC(=O)c2ccccc2C(=O)c2ccc(Cl)c([N+](=O)[O-])c2)c1`, 241% (active). For the compound `Cc1ccc(-n2ncc3c(N4CCN(c5ccc(F)cc5)CC4)ncnc32)c(C)c1`, the activation is 57.9% (active).

In the case of `COc1ccc(/C=C/C(=O)c2ccc(NS(=O)(=O)c3ccc(C)cc3)cc2)cc1O`, the activation is 200% (active). The result for `CN(CC(=O)Nc1cccc(F)c1)C(=O)C1CSC2(C)CCC(=O)N12` (stereo not drawn) reads 1.13%; that for `CCOC(=O)c1c(C)[nH]c(C(=O)OCC(=O)c2ccc(OC)cc2OC)c1C`, -6.52%.

Consider `CCN(CC(=O)Nc1cccc(S(=O)(=O)N2CCCCC2)c1)Cc1ccccc1`, for which the activation is 0.93%. `COc1cccc(C(=O)Nc2ccc(N3CCN(C(=O)c4ccco4)CC3)cc2)c1`: the activation is -17.6%.

In the case of `Cc1ccc(C(=O)/C=C/c2c(C)nn(-c3ccccc3)c2Cl)cc1`, the activation was 42.3%.

On to `COc1ccc(S(=O)(=O)NCCCc2ccccc2)cc1`, for which the activation is -30.2%. The result for `COc1cc(/C=N/O)ccc1OCc1ccc([N+](=O)[O-])cc1` reads 118% (active); that for `CCN1C(=O)[C@H]2[C@@H](c3ccc(C)cc3)N3C(=O)N(c4cccc(Br)c4)C(=O)[C@@]3(CC)[C@H]2C1=O`, -10.8%; that for `Cc1ccc(S(=O)(=O)c2nnn3c2nc(N2CCN(c4ccccn4)CC2)c2ccccc23)cc1`, 30.6%. Take `COC(=O)c1c(NC(=O)CSc2nncs2)sc2c1CCCCC2`: the activation was 17.2%.

With `COC(=O)c1c(C)[nH]c(C(=O)/C=C/c2ccc(Cl)cc2)c1C`, the activation was 75.6% (active). The result for `CN(C1CCS(=O)(=O)C1)S(=O)(=O)c1ccc2ccccc2c1` (stereo not drawn) reads -4.34%. With `O=C1c2ccccc2C(=O)N1CCOc1ccc(F)cc1`, the activation was 43.4%. With `CC12CCC(=O)N1C(C(=O)NCCN1C(=O)S/C(=C\c3ccccc3F)C1=O)CS2` (stereo not drawn), the activation was 3.07%. With `CCOc1ccc(/C=C/C(=O)N(CC)CC(=O)NCc2cccs2)cc1OC` the figure was -14%. As to `Cc1ccc(S(=O)(=O)N(Cc2cccc([N+](=O)[O-])c2)C(=O)N2CCN(C)CC2)cc1`, the activation was 17.1%. `CCNc1nc(-c2cc3ccccc3o2)cs1`: the activation was 25.2%. With `CCOC(=O)C1=C(c2ccccc2)NC(=O)NC1c1cc(OC)c(OC)cc1OC` (stereo not drawn) the figure was -12.4%; with `O=C(Nc1ccncc1)c1c(F)cccc1F`, -55.9%; with `Cc1ccc(Cc2nc(-c3cccc(C)c3)no2)cc1`, 17.5%. On to `CC1CCN(C(=O)COC(=O)c2cc(S(=O)(=O)N3CCOCC3)ccc2Cl)CC1`, for which the activation is -3.43%.

Turning to `O=C(Nc1ccncc1)c1ccc([N+](=O)[O-])cc1Cl`, the activation was 23.1%. Take `COc1ccc(C)cc1NC(=O)CSc1nnc2ccc(-c3ccccn3)nn12`: the activation was -10.8%. On to `O=C(NCCCNc1ccc([N+](=O)[O-])cc1Cl)c1ccccc1F`, for which the activation was -9.78%. The result for `CCCCn1c(N)c(N(CCOC)C(=O)COc2c(C)cccc2C)c(=O)[nH]c1=O` reads -3.47%. With `COC(=O)c1ccc(COc2ccc(C#N)cc2)o1` the figure was 10.5%; with `COc1ccc(-n2c(SCC(=O)NCc3ccco3)nnc2-c2c[nH]c3ccccc23)cc1`, 7.75%; with `O=c1[nH]c(/C=C/c2cccc(Br)c2)nc2ccccc12`, 58.9% (active). As for `O=C(CNC(=O)C12CC3CC(CC(C3)C1)C2)OCC(=O)N1CCCCC1`, the activation is 10.8%. For `COc1cccc(N2CC(NS(=O)(=O)c3cccs3)CC2=O)c1` (stereo not drawn), the activation was 2.81%. The result for `Cc1ccccc1OCC(=O)NNC(=O)c1ccc(-n2cncn2)c([N+](=O)[O-])c1` reads 4.89%.

In the case of `CCOc1ccc(/C=C/C(=O)OCC(=O)c2ccccc2OC)cc1OC`, the activation is 1.42%. The result for `Nc1cccc(-c2cc(-c3ccccc3)nc(-c3cccc(N)c3)n2)c1` reads -6.32%; that for `NC1=NC(c2ccc([N+](=O)[O-])cc2)N(c2ccc(F)cc2)C(N)=N1` (stereo not drawn), -0.817%. The result for `O=C(/C=C/NCc1ccc(F)cc1)c1ccccc1` reads 57.4% (active); that for `CCn1c2ccccc2c2cc(NC(=O)COC(=O)c3ccccc3Br)ccc21`, 15.8%. In the case of `Cc1cc(C)c2c(NC(=O)C3CC3)nn(C)c2n1`, the activation is 56.3% (active). Turning to `O=C(CSc1nnc2scc(-c3ccc(F)cc3)n12)NCc1ccco1`, the activation is -1.83%. The result for `Cc1ccc2c(NC(=O)C3CC3)cccc2n1` reads -0.793%; that for `O=C(Nc1cccc2ncccc12)C(Cl)(Cl)Cl`, -66%; that for `COc1ccccc1-c1cc(C(=O)NCCCn2ccnc2)no1`, -0.494%. In the case of `CCCCOc1ccc(CSC(=N)N)cc1[N+](=O)[O-]`, the activation is -29.6%. The result for `COc1ccc(C2=NN(C(=O)c3cccnc3)C(c3ccccc3)C2)cc1` (stereo not drawn) reads 4.6%; that for `Cc1nc2c(c(C)nn2-c2ccccc2)c(C)c1C`, -8.62%; that for `Cc1nc(NC(=O)c2ccc3c(c2)OCCO3)ccc1Br`, 58.7% (active). With `COc1ccc(N2CCN(C(=O)COC(=O)c3cccc(S(=O)(=O)Nc4ccccc4OC)c3)CC2)cc1` the figure was 5.51%; with `C=CCN1C(=O)C(Cc2cccc(Cl)c2)S/C1=N/N=C/c1ccco1` (stereo not drawn), 23.1%; with `CCCSc1nc2[nH]ncc2c(=O)[nH]1`, -12.9%. For `CC(C)(C)S(=O)(=O)c1ccccc1-c1noc(-c2ccccc2)c1C(N)=O`, the activation is -2.64%. Turning to `COc1ccc(OC)c(S(=O)(=O)N2CCCC(C(=O)N3CCC(C(N)=O)CC3)C2)c1` (stereo not drawn), the activation is -0.348%. In the case of `Cc1ccc(N(CC(=O)Nc2cccc(N(C)S(C)(=O)=O)c2)S(C)(=O)=O)cc1`, the activation is 0.04%. The result for `O=C(COc1coc(CN2CCN(c3ccccc3)CC2)cc1=O)N1CCc2ccccc21` reads 1.05%. With `O=C(NCCCN1CCCC1=O)c1cccc(S(=O)(=O)NCc2ccccc2)c1` the figure was 18.7%. The result for `O=C(Nc1cccc2c1CCCC2)c1ccc(F)cc1` reads -3.19%; that for `COc1ccccc1C(=O)NCCC(=O)NN1C(=O)NC2(CCCCC2)C1=O`, -5.35%.

Take `Nc1cccnc1Sc1ccccc1`: the activation is 7.53%. With `CC(=NCc1ccco1)C1=C(O)c2ccccc2C1=O` the figure was 106% (active); with `Cc1ccc(C)c(-c2nnc(NC(=O)CS(=O)(=O)c3ccccc3)o2)c1`, -10.1%. Regarding `COc1ccc(C(=O)Nc2ccnn2C2CCN(Cc3ccncc3)CC2)cc1`, the activation was 0.31%.

`O=C(Nc1ccccc1-c1nc2ccccc2[nH]c1=O)c1cccs1`: the activation is -0.37%. With `COc1ccc(C(=O)Nc2sc(C)c(C)c2CN2CCOCC2)cc1` the figure was 399% (active). With `Cc1noc(C)c1CSCC(=O)Nc1ccc(Br)cc1Cl` the figure was 1.94%; with `CCc1ccc(CN2C(=O)c3ccccc3C2C(=O)NCC2CCCO2)cc1` (stereo not drawn), 62.2% (active); with `OCCN1CCN(C(=S)c2ccc(-c3ccccc3)cc2)CC1`, -5.27%. With `CC(=O)Cn1ncc(N2CCOCC2)c(Br)c1=O` the figure was -14.8%; with `CC(C)n1c(COc2ccccc2)nc2ccccc21`, 12.3%.

As to `COc1ccc(-c2csc(NC3OC(=O)c4ccccc43)n2)cc1` (stereo not drawn), the activation is 20.2%. With `O=C(Nc1ccc2nc3n(c(=O)c2c1)CCCC3)c1ccc(Cl)nc1` the figure was 3.58%. With `Nc1cccc2c1C(=O)N(Cc1nnc(-c3ccccc3Br)o1)C2=O` the figure was 54.8% (active); with `O=C(Cn1nc(CNc2ccc(Cl)cc2)[n+]2c1CCCCC2)c1ccc(Cl)cc1`, 19.7%.

With `COc1ccccc1NC(=O)Nc1nc(CC(=O)Nc2ccccc2F)cs1`, the activation was 23.4%.
